Measured values published in article PMC4336329 (PLoS ONE, 2015).
The whole screen tested about 310,000 compounds, of which about 14,000 (4.5%) showed an effect of 50% or more. The effect is printed as a negative number. The sample as a whole holds a higher share of strong results than the screen did.

target: human ether-à-go-go-related gene (hERG) potassium channel (human, UniProt Q12809); test: primary screen, population patch clamp on CHO cells stably expressing hERG; higher = less effect of the substance
Sequence (Q12809 whole entry, looked up): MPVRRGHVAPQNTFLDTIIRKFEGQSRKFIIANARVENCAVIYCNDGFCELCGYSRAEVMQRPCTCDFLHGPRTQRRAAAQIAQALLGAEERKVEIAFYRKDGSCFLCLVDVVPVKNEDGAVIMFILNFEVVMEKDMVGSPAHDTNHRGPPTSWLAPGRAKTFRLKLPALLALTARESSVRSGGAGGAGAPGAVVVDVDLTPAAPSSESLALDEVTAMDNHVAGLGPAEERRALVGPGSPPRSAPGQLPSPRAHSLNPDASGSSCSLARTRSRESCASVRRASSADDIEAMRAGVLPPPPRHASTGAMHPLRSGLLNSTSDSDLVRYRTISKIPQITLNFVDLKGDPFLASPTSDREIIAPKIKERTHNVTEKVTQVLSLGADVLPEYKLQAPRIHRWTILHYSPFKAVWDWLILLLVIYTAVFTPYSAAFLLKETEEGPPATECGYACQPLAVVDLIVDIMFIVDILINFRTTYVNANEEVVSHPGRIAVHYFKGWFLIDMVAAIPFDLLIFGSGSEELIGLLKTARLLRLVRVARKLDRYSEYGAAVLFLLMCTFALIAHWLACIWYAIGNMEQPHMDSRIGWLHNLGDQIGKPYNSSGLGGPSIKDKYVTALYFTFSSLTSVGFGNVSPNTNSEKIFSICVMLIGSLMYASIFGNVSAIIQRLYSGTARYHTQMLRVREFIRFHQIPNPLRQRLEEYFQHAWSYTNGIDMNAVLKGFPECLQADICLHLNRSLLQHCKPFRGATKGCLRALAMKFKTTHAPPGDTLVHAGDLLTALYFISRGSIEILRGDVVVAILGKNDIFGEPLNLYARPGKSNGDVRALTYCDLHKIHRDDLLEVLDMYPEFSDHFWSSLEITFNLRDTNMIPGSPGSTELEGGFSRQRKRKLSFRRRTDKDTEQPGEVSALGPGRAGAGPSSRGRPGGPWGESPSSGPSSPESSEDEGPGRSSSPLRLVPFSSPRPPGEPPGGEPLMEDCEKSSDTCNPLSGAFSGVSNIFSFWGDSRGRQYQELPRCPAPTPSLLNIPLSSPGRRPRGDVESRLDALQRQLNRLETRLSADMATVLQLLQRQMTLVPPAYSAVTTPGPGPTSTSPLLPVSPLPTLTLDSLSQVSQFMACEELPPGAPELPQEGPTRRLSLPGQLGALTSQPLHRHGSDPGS
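Note: peak tail current of the secondary pulse compared with the same well before compound.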

SMILES | hERG current change (%, negative = inhibition) at 10uM [%]
O=S(=O)(Nc1ccc2c(c1)OCO2)c1ccc(Br)s1 | -18.1
COCCCn1c(SCC(=O)NNC(=O)c2cccc(O)c2)nnc1-c1ccncc1 | 5.74
CC1(C)CC2CC(C)(CN2S(=O)(=O)c2cccc(C(=O)OCC(N)=O)c2)C1 (centres unmarked) | -7.62
O=C(CCCn1nnc2ccccc2c1=O)N[C@@H](Cc1ccccc1)C(=O)O | 13
CCOCCCn1c(=NC(C)=O)c(C(=O)OCC)cc2c(=O)n3ccccc3nc21 | -22.9
CCOC(=O)C1(Cc2ccccc2)CCN(Cc2ccc(COC)o2)CC1 | -19.1
Cc1cc(C)c(C(=O)N2CCCC(N3CCN(c4ccc(F)cc4)CC3)C2)o1 (centres unmarked) | -73.6
O=S(=O)(c1ccc(F)cc1)c1nc(-c2ccccc2F)oc1N1CCCCC1 | -20
O=C(COc1cccc(Cl)c1)Nc1ccc2c(c1)CCC2 | -3.73
Cc1ccc(C2(c3ccccc3)NC(=O)N(CC(=O)N(C)C3CCS(=O)(=O)C3)C2=O)cc1C (centres unmarked) | -22
CCC1CCCCN1C(=O)c1ccc(OC2CCN(C(=O)COC)CC2)cc1 (centres unmarked) | 6.08
O=C(COc1ccc(Cl)cc1)N(Cc1ccco1)C1CCS(=O)(=O)C1 (centres unmarked) | -20.5
CC(C)CCNC(=O)[C@H](CSCc1ccccc1)N1Cc2ccccc2C1=O | -61
Cc1c(NC(=S)Nc2ccccc2)c(=O)n(-c2ccccc2)n1C | 32.9
CC(C)Cc1ccc(CN2CCCC(NC(=O)CCN3CCOCC3)C2)cc1 (centres unmarked) | -37.4
CCOCCCn1c(SCC(=O)Nc2cccc(OC)c2)nc2ccccc2c1=O | -58.4
Cc1ccc(C(C(=O)NC2CCCC2)N(C(=O)c2csnn2)C2CCCC2)o1 (centres unmarked) | -4.91
COc1ccc(CCNC(=O)Cn2nnc3ccccc3c2=O)cc1 | 9.17
COc1cccc(O)c1CN1CCC(C(=O)Nc2ccc(-c3cccc(C)c3)cc2)CC1 | -11.2
C[N+]1(CC(O)COc2ccccc2)CCN(C(=O)c2ccc([N+](=O)[O-])cc2)CC1.[I-] (centres unmarked) | -9.95
CCN(CC)S(=O)(=O)c1cccc(-c2nnc(SCc3nc4ccccc4s3)o2)c1 | -3.82
CC(C)(C)OC(=O)c1c(N)n(Cc2ccco2)c2nc3ccccc3nc12 | -5.55

SMILES | hERG current change (%, negative = inhibition) at 10uM [%]
O=C1N=C(N2CCOCC2)S/C1=C/c1ccc(-c2ccc(F)cc2)o1 | 2.43
CCN(CC(=O)NCc1cccs1)C(=O)/C=C/c1ccc(Cl)c(Cl)c1 | -41.1
CCOC(=O)c1c(S(=O)(=O)NCC(=O)Nc2ccc(F)cc2)c(C)n(C)c1C | 14.5
O=C(CSc1nc(=O)n(CCCN2CCOCC2)c2c1CCC2)Nc1ccc(F)cc1 | -39.5
CCn1c(SCC(=O)N/N=C/C=C\c2ccccc2[N+](=O)[O-])nnc1-c1ccccc1 | -67
Cn1c(=O)c2c(SCc3cccnc3)nc(CC(C)(C)C)nc2n(C)c1=O | -59.6
c1cncc(C2Nc3ccccc3-c3nc4ccccc4n32)c1 (centres unmarked) | -5.58
NC(=NC(=O)c1ccc(OCC(F)(F)F)nc1)c1ccc(Cl)cc1 | 17.9
CCCCOc1ccc(C(=O)OC2CC(C)N(C)CC2C)cc1 (centres unmarked) | -25.4
CCCCCn1c(=O)c(F)cn(Cc2ccc(OC)c([N+](=O)[O-])c2)c1=O | -56.6
COc1cc(OC)c(OC)cc1CN1CCCC(C(=O)N2CCCC2)C1.O=C(O)C(=O)O (centres unmarked) | 17.4
Cc1cccc(NC(=O)CSCC(=O)Nc2cc(S(=O)(=O)N3CCOCC3)ccc2OC(C)C)c1 | -87.2
O=C(NCC1CC1)C1CCCN(S(=O)(=O)c2ccc(-n3cnnn3)cc2)C1 (centres unmarked) | -63.7
O=C(Nc1ccccc1)C(=O)Nc1ccc2c(c1)N(C(=O)C1CC1)CCC2 | -5.26
O=c1c2ccccc2[nH]c(=S)n1CCCN1CCN(c2ccccc2F)CC1 | -2.57
CC1CC(C)CN(c2ncnc3c2cnn3C)C1 (centres unmarked) | -69.8
Cc1cccc(/C=N/NC(=O)C2CCCNC2=O)c1 (centres unmarked) | 19
CC(=O)N1CCOc2cc(S(=O)(=O)NCc3ccc(F)cc3)c(C)cc21 | -16.6
CC(C)c1csc(CN2CCC(CO)(Cc3ccccc3)CC2)n1 | -9.39
O=C1C=C(c2ccc(-c3ccccc3)cc2)C[C@@H](c2ccc3c(c2)OCO3)C1 | 7.88
CC1CCN(S(=O)(=O)c2ccc([N+](=O)[O-])cc2)CC1 | -3.23
COc1cccc(C(=O)Nc2ccc(-n3nncc3C(C)(C)C)cc2)c1 | -60.5

SMILES | hERG current change (%, negative = inhibition) at 10uM [%]
Cc1nonc1NC(=O)OC1CCCCC1 | 1.97
CCN(CC)CCCNC(=O)C(C)n1nc(C)c2sc3ccccc3c2c1=O (centres unmarked) | -19.7
Cn1nc(C(=O)OCc2ccccc2F)c2ccccc2c1=O | 13
CCOC(=O)C1CCN(C(=O)COc2ccc(Br)cc2)CC1 | -32.1
COc1ccc(C(=O)OCc2c(C)noc2C)cc1 | 12.9
COC(=O)c1c(NC(=O)CS(=O)(=O)c2ccccc2)sc(C)c1C | -21.6
Cn1sc(NC(=O)c2ccc(Cl)cc2)nc1=O | 7.93
COCC1CCCCN1C(=O)C1CCN(c2nc(-c3ccccc3)nc3c2CCC3)CC1 (centres unmarked) | -29.2
CC1CCCCC1N(C)C1CCN(C(=O)CNC(=O)/C=C/c2cccc(Cl)c2)CC1 (centres unmarked) | -73.6
COc1ccc(C)c2sc(N(CCN(C)C)C(=O)c3ccc4ccccc4c3)nc12.Cl | -20.7
O=C(C1=C[C@@H](c2coc3ccccc3c2=O)C[C@@H](OCCCCO)O1)N1CCN(Cc2ccc3c(c2)OCO3)CC1 | -49.7
COc1ccc(CC(=O)Nc2cc(S(=O)(=O)N3CCCCC3)ccc2N2CCN(C)CC2)cc1 | -54
CCOc1ccc(OCC)c(S(=O)(=O)N2CCCCC2)c1 | -12.2
CCOC(=O)N1CCc2c(sc(NC(=O)CCS(=O)(=O)c3ccccc3)c2C(N)=O)C1 | -10.8
O=C(Nc1ccccc1N1CCCC1)c1ccc2ccccc2c1 | 8.73
Cc1ccc(-c2nc(CS(=O)CC(=O)N3CCN(c4ccccc4)CC3)c(C)o2)cc1 (centres unmarked) | -31.3
O=C(c1ccc(OC2CCN(C/C=C/c3ccc(F)cc3)CC2)cc1)N1CCCC1 | -75.5
CCOC(=O)CNC(=O)N1CCC(CCOc2ccccc2)(C(=O)OCC)CC1 | 1.83
CCCN(CCC)CCCNC(=S)Nc1ccc2nc(N3CCN(CC)CC3)cc(C)c2c1 | -3.08
CN(C)C(CNS(=O)(=O)c1ccc(Cl)cc1)c1cccnc1 (centres unmarked) | 18.2
COC(=O)c1sccc1NC(=S)Nc1cc(OC)ccc1OC | 30.4
Cc1ccc(N/N=C(\C#N)C(=N)N2CCCCC2)cc1 | -47.7

SMILES | hERG current change (%, negative = inhibition) at 10uM [%]
CC(=O)N(Cc1cc(=O)[nH]c2ccccc12)c1cccc(C)c1 | -8.96
COc1ccc(S(=O)(=O)N2CCN(CC(O)COc3ccc(C#N)cc3)CC2)cc1OC (centres unmarked) | -46.9
Cc1cc(Br)ccc1NC(=O)CN(C)C(=O)C1CCN(C(=O)c2ccc(F)cc2)CC1 | -65.1
COc1cccc(/C=C2\SC(=S)N(CCC(=O)NNC(=O)c3ccccc3OC)C2=O)c1 | 18.5
CCCCN(C(=O)c1ccc2c(c1)OCO2)c1c(N)n(CCCC)c(=O)[nH]c1=O | 25.7
O=C(NCCN1CCOCC1)/C(=C/c1ccc(F)cc1)NC(=O)c1ccccc1 | -67.8
CCCNC(=O)C1CCN(S(=O)(=O)c2cccc3nonc23)CC1 | -3.97
COc1ccc(-c2cc(C)no2)cc1S(=O)(=O)N(C)c1cccc(C)c1 | -82.5
CN(C)CCCNC(=O)c1ccc(Cl)c(S(=O)(=O)N2CCCCCC2)c1.Cl | -72.4
CCCCN(CC)Cc1c(C)[nH]c2c(ccc3ccccc32)c1=O | -74.3
CN(C)Cc1nc2c([nH]1)c(=O)n(C)c(=O)n2C | -0.353
O=C(NCc1cccs1)C1CCCN1C(=O)Nc1ccccc1 (centres unmarked) | 21
COc1cc(C)c(CN2CCC(Oc3ccc(C(=O)N4CCCC4)cc3)CC2)cc1C | -43.1
CCOc1ccc(-c2cc(C(=O)NCCCn3ccnc3)c3cc(Br)ccc3n2)cc1 | 7.06
COc1ccccc1-n1c(=O)c2c3c(sc2n2c(SC)nnc12)CCC3 | -12.5
CCN(CC)C(=O)Cn1cc(S(=O)(=O)CC(=O)Nc2ccc(C(N)=O)cc2)c2ccccc21 | 18.2
CS(=O)(=O)Nc1ccc(C(=O)CC(=O)Nc2ccc([N+](=O)[O-])cc2)cc1 | -60.7
Cn1nc(C(=O)OCC(=O)NCCc2ccccc2)c2ccccc2c1=O | 2.9
CN1CCN(S(=O)(=O)c2cccc(C(=O)O)c2)CC1 | 10.8
CC1(C)N([O-])C(c2cccs2)=C[N+]1=O | -7.12
